Screens: PubChem, several laboratories
MsrA act: bovine MsrA enzyme activators, primary screen, biochemical, absorbance, HTS; hit rate 0.3% among 360,000; purified bovine MsrA, absorbance read-out; Methionine sulfoxide reductase A (Bos taurus); activation, % at 10.6 µM; in the data active means activation above about 7.5%;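 further: 0% = vehicle and 100% = reference activator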
pCIP destab: p/CIP-EGFP fusion destabilizers, primary screen, fluorescence, F442A cells; decrease of EGFP signal, % at 10 µM; 16 h; Q05BA5; AID 1984, 2009; hit rate 0.01% among 290,000;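 active means EGFP signal decrease of at least 30% at 10 µM or well 3 SD below plate mean, unless failing retest; inactive means the rest, including hits failing retest or dose response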
MsrA inhibitor: bovine MsrA enzyme inhibitors, primary screen, biochemical, absorbance, HTS. purified bovine MsrA, absorbance read-out. inhibition, % at 15.5 µM. hit rate 0.75% among 360,000. Methionine sulfoxide reductase A (Bos taurus);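 further: 0% = vehicle wells with enzyme and 100% = reference inhibitor wells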
14-3-3 Bad PPI: inhibitors of 14-3-3 zeta/Bad binding, primary screen, biochemical, TR-FRET, bovine 14-3-3 zeta | 14-3-3 protein zeta/delta (Bos taurus), P63103 | TR-FRET 14-3-3zeta/Dy647-pBad peptide displacement, 1 h | inhibition, % at 21.7 µM | hit rate 0.71% among 220,000 | AID 781, 2007;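 active means inhibition above about 70%, limit read from the data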;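 further: 0% = full 14-3-3 plus peptide FRET controls and 100% = background without 14-3-3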
Target sequence (P63103 whole entry, looked up): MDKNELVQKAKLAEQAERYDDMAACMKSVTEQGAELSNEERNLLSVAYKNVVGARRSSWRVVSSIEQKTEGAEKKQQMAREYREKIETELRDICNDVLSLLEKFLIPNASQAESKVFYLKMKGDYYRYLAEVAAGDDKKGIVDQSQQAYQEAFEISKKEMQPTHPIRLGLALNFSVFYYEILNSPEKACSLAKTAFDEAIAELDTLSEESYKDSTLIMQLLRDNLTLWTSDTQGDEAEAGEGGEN
MsrA conf: bovine MsrA inhibitors, retest, confirmation, biochemical, absorbance, HTS. shares compounds with MsrA inhibitor. purified bovine MsrA, absorbance read-out. inhibition, % at 15.5 µM. hit rate 41% among 2,300. AID 651822, 2012;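 further: coupled to thioredoxin reductase with NADPH and selenocystamine and DMSO as substrate; 0% = vehicle only and 100% = full effect of reference inhibitor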
* = called active by the depositor; . = not tested or not shown. Compounds with a hit are over-represented: about 1.4% of the library has one in this group of screens. Unless noted, no stated cut-off is given here; in the data, active means inhibition above about 4.5%; inactive means the rest.

SMILES	MsrA act	pCIP destab	MsrA inhibitor	14-3-3 Bad PPI	MsrA conf
CCN(CC)c1ccc(/C=N/Nc2nn[nH]n2)cc1	-9.8	-8.9	6.4*	-0.3	3.9
COc1ccc(S(=O)(=O)CCC(=O)N2CCN(c3ccc(C(C)=O)cc3)CC2)cc1	-4.5	-1.7	4.7*	.	3.4
O=C(/C=C\c1cccs1)c1c(O)ccc2ccc(=O)oc12	-7.3	-10.2	5.4*	-5.0	6.3*
COc1ccc(-c2ccc3c(n2)CCCN3S(=O)(=O)c2ccccc2C)cc1	.	.	0.0	.	.
CCCCC#Cc1ccccc1COC[B-](F)(F)F	.	.	0.8	.	.
O=S(=O)(c1ccc(Br)s1)N1CCN(c2ncccn2)CC1	-1.5	-5.8	1.5	-8.2	.
COc1cccc(N/N=C(\C#N)S(=O)(=O)C(C)(C)C)c1	-13.8	-0.7	4.7*	-10.9	2.4
Cc1c(C(=O)N/N=C/c2ccc(O)c(Br)c2)sc(N)c1C#N	-5.1	-16.4	4.3	4.2	.
O=C(O)CCCNC(=O)CC1S/C(=N/N=C/c2ccccc2O)NC1=O (stereo not drawn)	-6.9	-4.7	4.8*	-14.4	4.2
Nc1[nH]c(C(=O)c2ccccc2)c(-c2cccc3ccccc23)c1C(=O)NCc1ccc(Cl)cc1Cl	.	.	0.4	.	.
Cc1cc2c(cc1S(=O)(=O)NCc1ccc(N(C)C)cc1)OCC(=O)N2	-0.4	-10.8	1.0	.	.
CCN(CC)c1ccc(/C=N/Nc2nc(C)cc(C)n2)cc1	-5.3	-3.7	3.1	-16.0	.
COc1ccccc1C(=O)NC1CCCCN(C)C1=O (stereo not drawn)	.	.	-0.2	.	.
NS(=O)(=O)c1ccc(-c2ccc(/C=N/NC(=O)c3ccccc3O)o2)cc1	-4.7	4.0	4.9*	-8.0	4.5
COc1cccc(/C=N/NC(=O)c2ccc(-c3ccccc3)cc2)c1O	-4.8	2.8	2.2	-1.9	.
COc1ccc(/C=C/C(=O)Nc2nc(C)c(C(=O)N(C)C)s2)cc1	-6.3	0.1	5.4*	-17.9	6.5*
CCN(CC)C(=O)C1CCCN(Cc2ccc(N(C)C)cc2)C1 (stereo not drawn)	-8.5	-7.3	-0.3	47.9	.
Cc1cc(NC(=O)CCc2c[nH]c3ccccc23)ccc1Nc1cccnc1	.	.	1.3	.	.
CC(=O)NS(=O)(=O)c1ccc(NC(=O)/C=C/c2ccco2)cc1	-7.0	-10.3	6.0*	-2.4	7.2*
Cc1cccc(-c2ccc3c(c2)C2CC3CCN2C)c1 (stereo not drawn)	1.9	.	0.7	.	.
Nc1nc2cc3c(cc2cc1C(=O)NCCc1c[nH]c2ccccc12)OCO3	.	.	1.2	.	.
Cn1c(=O)c2cc(NC(=O)CCc3ccccc3)ccc2n1-c1ccccc1F	-1.5	.	0.1	.	.
COc1cc(OC)c(OC)cc1/C=N/NC(=O)c1ccc(=O)n(C)c1	-9.4	-1.4	10.0*	20.7	9.2*
C/C(CC(C)C)=N\Nc1ccc(S(N)(=O)=O)cc1[N+](=O)[O-]	-4.8	9.9	11.4*	4.4	5.6*
Cn1cnc2c(N/N=C/c3cccs3)ncnc21	-4.8	-7.2	5.2*	-4.4	6.9*
SMILES	MsrA act	pCIP destab	MsrA inhibitor	14-3-3 Bad PPI	MsrA conf
CC(C)(C)c1ccc(C(=O)/C=C2\NC(=O)CS2)cc1	-11.7	1.8	5.1*	-8.2	4.5
O=C(O)/C=C/c1ccc(-c2cccc(C(F)(F)F)c2)o1	-6.4	-1.3	6.0*	-4.8	3.6
CCC(C)/C(C)=N/Nc1ccc(S(N)(=O)=O)cc1[N+](=O)[O-] (stereo not drawn)	-8.0	-9.3	7.7*	-12.1	3.9
COc1ccc(N=C2CC(C)(C)CC(=O)/C2=C(/O)c2ccccc2)cc1	-1.6	-11.4	4.9*	-0.7	0.8
Cc1nc2cc(-c3sccc3-n3cccc3)nn2c(C)c1C	-10.7	-7.9	8.2*	-3.2	7.1*
COc1cc2c(c(OC)c1OC)[C@@]1(c3ccccc3)CCCC[C@H]1[C@@H]2NC(=O)C(F)(F)F	.	.	0.4	.	.
N=C1/C(=C\c2ccc(-c3cccc(Cl)c3)o2)C(=O)N=C2SC=C(c3ccccc3)N12	-6.5	5.6	-0.4	3.0	.
O=C(O)COc1ccccc1/C=N/NC(=O)/C(=C\c1ccc2c(c1)OCO2)NC(=O)c1ccccc1	-6.3	5.3	5.5*	7.9	4.3
Oc1ccc(C=Nc2ccc3ncccc3c2)c(O)c1	.	-16.2	.	3.1	.
O=C(Nc1ccc([N+](=O)[O-])cn1)c1ccc(Br)o1	-3.5	4.1	5.6*	7.1	3.6
